# The panel holds about 83,000 compounds, 20% with a hit somewhere; the sample as a whole holds those more often.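 Cells were grown in 96-well plates and exposed to the test compound at a single concentration for 48 hours; results are reported as percent growth, with values below 10 considered active.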 Values without a mark were called inactive. The source made the active and inactive calls.
# Key:
# Assay in all cases: NCI-60 one-dose screen, 48 h (100 = growth as untreated, 0 = no growth, -100 = all killed)
# Conditions in all cases: 10 µM unless noted
# SR leukemia = system: SR leukemia
# RPMI-8226 leukemia = system: RPMI-8226 leukemia
# OVCAR-8 ovarian = system: OVCAR-8 ovarian
# OVCAR-5 ovarian = system: OVCAR-5 ovarian
# OVCAR-4 ovarian = system: OVCAR-4 ovarian
# SK-OV-3 ovarian = system: SK-OV-3 ovarian
# IGROV1 ovarian = system: IGROV1 ovarian
# OVCAR-3 ovarian = system: OVCAR-3 ovarian
# HS 578T breast = system: HS 578T breast
# NCI/ADR-RES ovarian = system: NCI/ADR-RES ovarian
Structure (SMILES),growth (SR leukemia),growth (RPMI-8226 leukemia),growth (OVCAR-8 ovarian),growth (OVCAR-5 ovarian),growth (OVCAR-4 ovarian),growth (SK-OV-3 ovarian),growth (IGROV1 ovarian),growth (OVCAR-3 ovarian),growth (HS 578T breast),growth (NCI/ADR-RES ovarian)
Cc1cc(C)c([I+]c2c(C)cc(C)cc2C)c(C)c1,-49.1% (active),-8.17% (active),-60.3% (active),-7.26% (active),-44.8% (active),-26.4% (active),-47.6% (active),-44.9% (active),20.5%,78%
CCOC(=O)c1c(C)[nH]c2ccc(O)cc12,101%,89.5%,97.6%,130%,107%,99.2%,103%,105%,92%,101%
CCCCCCCCCCCC1=NCCCN1CCCC,57.6%,93.4%,101%,93.4%,101%,102%,105%,104%,112%,96.8%
O=C(Cc1ccccc1)C(F)(F)F,94.7%,106%,103%,99.5%,106%,101%,101%,101%,111%,104%
NC1=C(Br)C(=O)c2ncccc2C1=O,-27.8% (active),0.625% (active),10.3%,-49.4% (active),-89.5% (active),34.9%,-5.9% (active),-11.9% (active),-13.1% (active),9.48% (active)
NC(=S)Nc1ccc2c(c1)Cc1ccccc1-2,84.9%,62.1%,84.5%,101%,83.4%,98.1%,88.3%,98.3%,88.2%,88.2%
CCCCCCCCCCCC(=O)OC(C)C(=O)NCCCC (centres undefined),85.7%,104%,100%,107%,108%,102%,107%,107%,101%,101%
CC(CSc1n[nH]c(=S)s1)c1ccccc1 (centres undefined),84.5%,103%,109%,127%,94.1%,102%,110%,117%,108%,114%
CCN1CCCC(Nc2cc(C)nc(/N=C(/N)Nc3ccc(Cl)c(Cl)c3)n2)C1 (centres undefined),-60.3% (active),-31.6% (active),-21.5% (active),13%,-17.3% (active),6.57% (active),14.5%,-49% (active),-37.8% (active),17.2%
CCN(CC)CCNC(Cc1ccccc1)c1ccc(OCc2ccccc2)cc1 (centres undefined),24.7%,34.8%,79.7%,56.2%,66.7%,83.1%,57.7%,95.4%,70.8%,76.1%
COc1ccc(C(Cn2ccnc2)Sc2ccc(Cl)c(Cl)c2)cc1 (centres undefined),97.4%,50.7%,91%,91.3%,79.6%,86.4%,59.3%,89.7%,112%,69.1%
N=C(N)Sc1cccc[n+]1[O-],4.61% (active),7.12% (active),45.6%,98.2%,15.7%,85.3%,46.5%,21.7%,82.9%,53.5%
C/C(=N\NC(=S)N1CC2CCC(CC2)C1)c1ccccn1,-10.1% (active),-6.26% (active),18.2%,24.5%,-41.2% (active),18.9%,5.07% (active),-17.7% (active),16.3%,12.6%
O=[N+]([O-])/C(=C/c1ccccc1)c1ccccc1,88.5%,108%,105%,103%,99%,100%,104%,109%,110%,106%
CCOC(=O)NC(/C=C/c1ccccc1)NC(=O)OCC,103%,101%,108%,108%,109%,90.3%,106%,107%,103%,109%
O=[N+]([O-])c1ccc(C(Br)c2ccc([N+](=O)[O-])cc2)cc1,7.81% (active),66.1%,63.2%,124%,64.3%,97.3%,-53.2% (active),110%,107%,91.5%
O=C(c1ccccc1)C(Br)C(Br)c1ccccc1 (centres undefined),31.4%,-3.12% (active),78.8%,104%,90.2%,115%,-22.3% (active),-10.9% (active),104%,117%
Cc1cc(Br)c2nsnc2c1[N+](=O)[O-],19.2%,23.9%,52.8%,72.8%,47.7%,91.3%,27.4%,57%,47%,50.5%
CC(/C=N/NC(N)=S)Cc1ccc(C(C)C)cc1 (centres undefined),135%,104%,79.3%,86.6%,29.8%,85.8%,25.7%,77.7%,71.7%,64.4%
CC1(C)CCCC2=C1C(=O)N(SC(Cl)(Cl)Cl)C2=O,77.2%,91.9%,102%,103%,98.2%,93.7%,103%,104%,102%,105%
Oc1ccc2ccccc2c1N=Nc1nccs1,-10% (active),2.25% (active),14.9%,45.3%,16.2%,51.6%,184%,1.47% (active),213%,-22.6% (active)
c1ccc(-c2cc3cc4ccccc4cn3c2)cc1,67.4%,66.4%,85.4%,112%,76.4%,92.2%,79.7%,88.9%,88.2%,91.7%
Oc1ccc(Cl)cc1C(c1cc(Cl)ccc1O)C(Cl)(Cl)Cl,-25.2% (active),11.5%,29.6%,8.25% (active),20.6%,32%,56%,-16.9% (active),0.476% (active),4.17% (active)
CSc1nc(C)c(C(=O)CCN2CCN(c3ccccn3)CC2)s1,94.3%,80.1%,98.4%,104%,97.5%,102%,119%,104%,102%,110%
CCOC(=O)C1=NN(c2ccccc2)C(=O)/C1=C\N1C(=O)/C(=C/c2cccc(O)c2)SC1=S,83.3%,88.1%,95.8%,121%,98.8%,99.8%,96%,106%,94%,99.3%
OC(c1cc2ccc(C(F)(F)F)cc2c2cc(C(F)(F)F)ccc12)C1CCCCN1 (centres undefined),-84.7% (active),-54.5% (active),-63.8% (active),-99% (active),-100% (active),-100% (active),-83.9% (active),-100% (active),-44.2% (active),-84.6% (active)
CCCCCCC1N=C(N)N=C(N)N1c1cccc(Cl)c1 (centres undefined),31.5%,14%,35.7%,58.9%,43.9%,45.1%,58%,41.5%,55.2%,111%
CC(C)Nc1ccc(Nc2ccc(NC(C)C)cc2)cc1,26.2%,17.8%,51.6%,96.3%,49.5%,53.2%,50.7%,31.6%,73.4%,95.5%
O/N=C1\c2ccccc2-c2ccc(F)cc21,91.2%,85.8%,102%,93.8%,85.8%,97.3%,85.4%,–,120%,107%
